According to PubChem BioAssay (NCATS):
Results filed as inconclusive are left out. Entries that show only a call come without a potency. Calls of active or inactive are those of the source. Calls come from the whole dose curve; as a rule, active = well fitted inhibition curve with a large enough effect; inconclusive = small, poorly fitted or top-dose-only effect; inactive = flat fitted curve, though single readings scatter.

Molecular target: Calcium and integrin-binding protein 1 (Homo sapiens) (UniProt Q99828)
Test: Primary qHTS for Identification of Calcium Integrin Binding Protein 1 (CIB1) Competitor (AID 1508620);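 note: GST tagged CIB1 binding a fluorescein labelled alphaIIb integrin peptide tracer; top concentration of the series differs between compounds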
Conditions: CIB1-GST / FITC-alphaIIb peptide fluorescence polarization; series mostly up to 114 µM
From the text: Assay Provider: Ulhas P. Naik, PhD Sidney Kimmel Medical College Thomas Jefferson University, Philadelphia, PA Primary function of platelets is to maintain hemostasis. At the site of vascular injury, platelets adhere to adhesive proteins such as collagen and von Willebrand factor. Adherent platelets are activated and generate soluble platelet agonists such as thrombin, ADP and thromboxane A2. Following exposure of circulating platelets to these agonists, results in platelet shape change, granule secretion and activation of platelet integrin alphaIIb-beta3. Ligand binding to activated integrin alphaIIb-beta3 triggers outside-in signaling, leading to platelet aggregation, stabilization of platelet plug, and clot retraction. Upon atherosclerotic plaque rupture also causes platelet plug formation, which underlies a number of cardiovascular diseases such as myocardial infraction and stroke. A number of anti-platelet drugs such as aspirin, clopidogrel, prasugrel, vorapaxar, and eptifibatide are currently available to prevent the thrombotic complications. However, these anti-platelet agents have several limitations including inherent variability in individual responses, developing resistance, and serious bleeding side effects. For these reasons they are not suitable for long-term protection. Based on the experiences with current anti-platelet drugs, it appears that the most useful therapeutic approach is to intersect the secondary responses such as integrin outside-in signaling or recruitment of platelets by TxA2 and secreted ADP. Compounds, which can largely preserve the primary hemostatic function of platelets but inhibit secondary response will be most desired therapeutic agents for treatment of cardiovascular disease. CIB1 is a calcium integrin binding protein, which specifically interact with the alphaIIb subunit of integrin alphaIIb-beta3. Binding of CIB1 to alphaIIb regulates the outside-in signaling in platelets, which is needed for thrombus stabilization and thrombus growth. […] Therefore, we propose that discovery of a small molecule that can prevent the association of CIB1 and alphaIIb-beta3 will be a potential anti-platelet agent that can block the thrombus formation without undue effect on hemostasis. Reference: [1] Naik MU, Nigam A, Manrai P, et al. CIB1 deficiency results in impaired thrombosis: the potential role of CIB1 in outside-in signaling through integrin alpha IIb beta 3. J Thromb Haemost.
PROTOCOL TABLES SEQUENCE No. (1, 2, 3, etc.); […] (e.g., Cells, Incubation, Reagent, etc.); VALUE and DESCRIPTION. 1; Reagent; 3 uL; Protein or buffer (4/3x) 2; Compound; 46 nL; Control inhibitor / compound library 3; Time; 15 min; Room temperature incubation 4; Reagent; 1 uL; Fluorescent labeled peptide (4x) 5; Time; 1000 rpm; Centrifuge 6; Time; 15 min; Room temperature incubation 7; Detection; Ex 480/ Em 540; ViewLux Fluorescence Read NOTES (numbers refer to sequence above) 1; Protein Mixture: C1B1-GST (final concentrations of 1 uM). […] 3; Room temperature incubation. 4; Fluorescent Labeled Peptide: FITC-aIIb (final concentration of 100 nM). Sequence of alphaIIb peptide: Acetyl-[…]-FITC (purity is 95.83%). 5; Centrifuge 1000 rpm (164 g) for 15 seconds. 6; Room temperature incubation. 7; ViewLux Fluorescent Polization Read: excitation = 480(20) / emission = 540(25) S and P; FITC Dichroic mirror.

Calcium and integrin-binding protein 1 (Homo sapiens), sequence (Q99828 whole entry, looked up): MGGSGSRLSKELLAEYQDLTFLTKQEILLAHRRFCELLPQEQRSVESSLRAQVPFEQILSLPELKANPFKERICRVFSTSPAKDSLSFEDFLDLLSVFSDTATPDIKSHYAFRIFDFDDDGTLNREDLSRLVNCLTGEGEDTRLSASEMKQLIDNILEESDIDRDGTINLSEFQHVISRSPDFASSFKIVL

SMILES | Potency
COc1ccc(S(=O)(=O)Nc2c(C)cc(C)cc2C)cc1 | inactive
CC1(C)C2CCC(CO[C@@H]3O[C@H](CO[C@@H]4OC[C@](O)(CO)[C@H]4O)[C@@H](O)[C@H](O)[C@H]3O)C1C2 (stereo not given in full) | inactive
C=C1C(=O)O[C@@H]2[C@H]1CCC(C)=C(CCC(=O)O)[C@@]2(C)O | inactive
O=C(CN1C2=NCCN2c2ccccc21)c1ccc(-c2ccccc2)cc1 | inactive
O=C(Nc1ccc(C(F)(F)F)cn1)N1CCN(c2ncccc2C(F)(F)F)CC1 | inactive
CCCc1cc(C)n(C)c(=O)c1CN(C)C(=O)c1cc(-c2ccc(N3CCN(C(C)C)CC3)nc2)cc2c1cnn2C(C)C | inactive
NC(=O)c1cnc(N[C@@H]2CCCC[C@@H]2N)nc1Nc1cccc(-n2nccn2)c1 | inactive
C/C=C(/C)C(=O)O[C@H]1C=C(CO)C(=O)[C@H](OC(=O)/C(C)=C/CO)[C@H]1C(C)C | inactive
Cc1c(Cl)cccc1S(=O)(=O)Nc1nc(NCCc2ccccc2)nc2c1CN(Cc1ccccc1)CC2 | inactive
Nc1nc2c(cnn2CCCc2ccc(O)cc2)c2nc(-c3ccco3)nn12 | inactive
CN1CC[C@@H](c2c(O)cc(O)c3c(=O)cc(-c4ccc(C(F)(F)F)cc4Cl)oc23)[C@@H]1CO | inactive
CNc1cccc(CCOc2ccc3c(c2)CN(CC(F)(F)F)C(=O)[C@H](CC(=O)O)C3)n1 | inactive
O=C(O)c1cccc(-c2ccc(-c3cn(C(=O)N4CCCCC4Cc4ccccc4)nn3)cc2)c1 (stereo not given) | inactive
CC(=O)OC1C(OC(=O)c2ccccc2)C2C(=C(C)CCC2(C)C)C23CCC(C)(C2)C(=O)CC13 (stereo not given) | inactive
C/C=C(/C)C(=O)OC1C=C2C3C(C)C(C)C(OC(=O)C(C)C(C)O)CC3(C)CCC2(C)C2(C)CC(OC(C)=O)C3C(C)(C)C(O)C(=O)CC3(C)C12 (stereo not given) | inactive
C=C1C(=O)O[C@@H]2/C=C(\C)CC/C=C(/C=O)[C@H](OC)[C@@H](OC(=O)C(C)C)[C@@H]12 | inactive
O=C(NCCO)c1cccc(-c2cc(Nc3ccc(OC(F)(F)F)cc3)ncn2)c1 | inactive
CC1(C)OC[C@H](NC(=O)Nc2ccc(Br)cc2Br)[C@H](c2ccccc2)O1 | inactive
CC1(C)CC[C@]2(C(=O)O)CC[C@]3(C)C(=CCC4[C@@]5(C)C[C@@H](O)[C@H](O)C(CO)(CO)C5CC[C@]43C)C2[C@@H]1O (stereo not given in full) | inactive
CCc1cc(C(N)=O)ccc1-n1nc(C(C)C)c2c(-n3cnc(-c4cnn(C)c4)c3)ccnc21 | inactive

SMILES | Potency
O=C(NC1CCN(CCCCC2(C(=O)NCC(F)(F)F)c3ccccc3-c3ccccc32)CC1)c1ccccc1-c1ccc(C(F)(F)F)cc1 | inactive
COc1ccc(Sc2ccc(NC(=O)c3ccccc3Cl)cc2C#N)cc1 | inactive
COC(=O)c1cc(Br)cnc1N1CCC(NC2CCCCC2)C(O)C1 (stereo not given) | inactive
CC(=O)O[C@@H]1CC2C(/C=C(\C)C(=O)[C@@]3(O)C[C@@H](C)[C@H](OC(=O)c4ccccc4)C3/C=C/1C)C2(C)C (stereo not given in full) | inactive
CCOc1ccc(CCNC(=O)c2cc3sc(Cl)cc3n2C)cc1OCC | inactive
O=S(=O)(NCc1cccc2ccccc12)c1cc(Cl)c(Oc2cccc(N3CCNCC3)c2)s1 | inactive
FC(F)(F)c1ccccc1-c1cc(C(F)(F)F)c2nc(C3=NOC4(CCCCC4)C3)[nH]c2c1 | inactive
CN1CCN(c2ccc(Nc3cc(-c4cccc(-n5ccc6cc(C7CC7)cc(F)c6c5=O)c4CO)cn(C)c3=O)nc2)CC1 | inactive
C=C1/C(=C/C=C2\CCC[C@]3(C)[C@@H]([C@H](C)CC[C@@H](O)C(C)(C)O)CC[C@@H]23)C[C@@H](O)C[C@@H]1O | inactive
CC(C)c1c(O)ccc2c1CC[C@H]1C(C)(C)CCC[C@]21C | inactive
CCc1cnc(N2CCC(c3nc(COc4ccc(-n5cnnn5)cc4)cs3)CC2)nc1 | inactive
C=C1C(=O)O[C@@H]2C[C@H](C)C3=CC(=O)[C@H](O)[C@@]3(C)C[C@H]12 | inactive
CCOc1ccc(S(=O)(=O)N2CCCCCC2)c2ccccc12 | inactive
CN(C)C(=O)Nc1cccc(-c2ccc(N(C)C)cc2)c1 | inactive
COc1c2c(c(C)c3c1C(=O)OC3)O[C@@]1(C)C[C@@H](OC(C)=O)[C@]34O[C@](OC)(CC[C@]3(C)[C@H]1C2)OC4(C)C | inactive
COc1cc(NC(=O)c2cc(C3CC3)on2)c(OC)cc1Cl | inactive
Cc1cc(-c2nc3cc(F)ccc3s2)ccc1NC(=O)[C@@H](N)CCCCN | inactive
Cn1cc(C2=C(c3coc4ccccc34)C(=O)NC2=O)c2cc(Br)ccc21 | inactive
COc1cccc(CN(C(=O)CC(C)(C)C)[C@H]2C[C@H](C(=O)N3CCNCC3)N(Cc3ccc4c(c3)OCO4)C2)c1 | inactive
Fc1ccc(CN2CCC(Nc3ccc(C(F)(F)F)nn3)CC2)cc1F | inactive
